# Test results published in PubChem BioAssay (NCI).
# This is part of a sample that, as a whole, favours compounds with a hit. Of some 83,000 tested, about 20% had one in any assay.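 Values shown are percent growth following 48 h exposure of cells in 96-well plates to a single concentration of compound; below 10 was considered active.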 A number with no mark means an inactive call. Activity calls are given as the source filed them.
# Experiments:
# Assay in all cases: NCI-60 one-dose screen, 48 h (100 = growth as untreated, 0 = no growth, -100 = all killed)
# Conditions in all cases: 10 µM
# 786-0 renal = test system: 786-0 renal
# MALME-3M melanoma = test system: MALME-3M melanoma
# MDA-MB-231 breast = test system: MDA-MB-231 breast
# UACC-257 melanoma = test system: UACC-257 melanoma
# SK-MEL-28 melanoma = test system: SK-MEL-28 melanoma
# SK-MEL-2 melanoma = test system: SK-MEL-2 melanoma
# EKVX NSCLC = test system: EKVX NSCLC
# SN12C renal = test system: SN12C renal
# TK-10 renal = test system: TK-10 renal
# CAKI-1 renal = test system: CAKI-1 renal
# A498 renal = test system: A498 renal
# OVCAR-8 ovarian = test system: OVCAR-8 ovarian
# OVCAR-5 ovarian = test system: OVCAR-5 ovarian
# IGROV1 ovarian = test system: IGROV1 ovarian
# OVCAR-3 ovarian = test system: OVCAR-3 ovarian
# HS 578T breast = test system: HS 578T breast
# NCI/ADR-RES ovarian = test system: NCI/ADR-RES ovarian
# BT-549 breast = test system: BT-549 breast
# MDA-MB-435 melanoma = test system: MDA-MB-435 melanoma
# SW-620 colon = test system: SW-620 colon
Compound,growth (786-0 renal),growth (MALME-3M melanoma),growth (MDA-MB-231 breast),growth (UACC-257 melanoma),growth (SK-MEL-28 melanoma),growth (SK-MEL-2 melanoma),growth (EKVX NSCLC),growth (SN12C renal),growth (TK-10 renal),growth (CAKI-1 renal),growth (A498 renal),growth (OVCAR-8 ovarian),growth (OVCAR-5 ovarian),growth (IGROV1 ovarian),growth (OVCAR-3 ovarian),growth (HS 578T breast),growth (NCI/ADR-RES ovarian),growth (BT-549 breast),growth (MDA-MB-435 melanoma),growth (SW-620 colon)
Cc1ccc(COc2ccc(NC(=O)Nc3ccc(Cl)c(C(F)(F)F)c3)cc2)cc1,89.4%,75.5%,90.2%,76.1%,93.6%,85.3%,63.1%,81.1%,77.9%,61.7%,82.6%,80.4%,85%,79.2%,68.7%,86.7%,84.7%,74.4%,86.1%,86.5%
COc1ccc(C2OC[C@@]3(C)C4CC[C@]5(C)C(CC=C6C7CC(C)(C)CC[C@]7(C(=O)O)CC[C@]65C)[C@@]4(C)C[C@@H](O)[C@@H]3O2)cc1 (stereo not given in full),94.8%,99.3%,110%,96.3%,103%,102%,52.9%,82%,76%,73.5%,102%,73.2%,108%,101%,74.1%,85.3%,87.1%,82.4%,97%,69.9%
COc1ccc(Cc2nn(CC(=O)N/N=C/c3ccc([N+](=O)[O-])cc3)c(=O)c3c(C)noc23)cc1,26.3%,53%,61.2%,92.8%,80.3%,99.1%,86.6%,39%,101%,53.2%,111%,56.6%,90.2%,82.9%,45.1%,48.8%,73.9%,87.4%,71.7%,60.9%
COc1cccc(O)c1/C=C1\SCc2cc3c(OC)cccc3[o+]c21,105%,107%,102%,103%,105%,110%,105%,101%,111%,96.8%,141%,107%,105%,104%,108%,111%,108%,111%,132%,115%
CC1(C)CC(=O)C2=C(C1)N(Cc1ccc(C(=O)O)cc1)C1=C(C(=O)CC(C)(C)C1)C2c1ccc(Cl)cc1,95.5%,105%,106%,101%,119%,97.6%,97.5%,103%,92.2%,90.5%,95.8%,105%,106%,107%,112%,105%,95.3%,93.5%,102%,101%
O=C(CC(=O)Nc1ccc(Oc2ncnc3scc(Nc4n[nH]c(=S)s4)c23)cc1)Nc1ccc(Br)cc1,109%,105%,101%,104%,110%,98.8%,101%,106%,146%,88.8%,121%,102%,106%,106%,105%,96.7%,103%,108%,103%,101%
COc1cc2oc(-c3cccc(C(=O)Nc4ccc(Cl)cc4)c3)cc(=O)c2c(OCCN)c1OC,-80.9% (active),-67.9% (active),-86.7% (active),-85.2% (active),-88.1% (active),-94.5% (active),-84.6% (active),-91.1% (active),-91.2% (active),-85% (active),-93.9% (active),-85.5% (active),-87.4% (active),-73.7% (active),-87.8% (active),-68.1% (active),-74.7% (active),-88.2% (active),-76.9% (active),-79.4% (active)
